This passage reports INHIBITION results from ChEMBL document CHEMBL4513216, “Probing the Open Global Health Chemical Diversity Library for Multistage-Active Starting Points for Next-Generation Antimalarials” (ACS Infect Dis, 2020).

About 8,600 (12%) of roughly 69,000 compounds showed an effect of 50% or more. The sample holds strong results, similar compounds and a random draw of the others, so the mix is not that of the screen.

The subject of this experiment is Plasmodium berghei. The experiment is described as follows: Screen against P. berghei liver stage (PbLuc), transformed with Luciferase, at 10uM. Type of experiment: functional, HepG2. Particulars: tested at 10 uM.
As for `CC1CN(C)CCN1C(=O)c1cccn1Cc1cccnc1` (stereo not given), the INHIBITION is 17.9%.
`CC(C)n1c2ccccc2c2c1cc(C(=O)NC1CC1)n2C(=O)N(C)C`: the INHIBITION was determined as 60.2%.
Take `Cc1ncsc1CN1CCOC(C)(C(N)=O)C1` (stereo not given): the INHIBITION is on record as 15.5%.
Consider `COc1ccc(CNC(=O)N2CCN(CC(O)C3CC3)CC2)cc1` (stereo not given), for which the INHIBITION is recorded as 35%.
Take `CC(=O)NCCC1CCCCN1C(=O)c1cccc(CCC(C)(C)O)c1` (stereo not given): the INHIBITION was determined as 19.7%.
As to `CC(C)=CCCC1(C)CCC(=O)N(CCc2nc(N)cc(O)n2)C1` (stereo not given), the INHIBITION was 21.5%.
As for `Cc1cc(-c2cnc(N3CCC(O)CC3)nc2-c2cccnc2C)on1`, the figure is 11.1%; as for `O=C(O)C1(n2ccc(-c3ccco3)n2)CCN(Cc2cccnc2)CC1`, 1.48%.
Turning to `Cc1nc(NC2CCCC2)cc(C2CCN2C(=O)c2cnn(C)c2)n1` (stereo not given), the INHIBITION was determined as 0.301%.
As for `O=C(NC[C@]12COC[C@H]1CN(CC1CCOCC1)C2)c1ccccc1`, the INHIBITION is on record as 30.3%.
With `O=C(C1CCCc2[nH]ncc21)N1CCCC2(C1)OCCO2` (stereo not given), the INHIBITION was determined as 50.8%.
The result for `CC(C)(C)c1nnc(CN2CCOC(Cn3cccn3)C2)o1` (stereo not given) reads 59.7%; that for `COc1ccc(CCC(=O)Nc2ccncc2C)cc1`, 12.8%; that for `Cc1csc(NC(=O)CN2CCCC(Cn3nc(C)nc3C)C2)n1` (stereo not given), 0.4%.
Take `CC(C)[C@H](Nc1nc(C2CCCC2)nc2c1cnn2C)C(N)=O`: the INHIBITION worked out at 28.5%.
As for `c1csc(N2CCN(Cc3cc4n(n3)CCNC4)CC2)n1`, the figure is -90.8%; as for `CCC(C)NC(=O)c1cncc(Br)c1` (stereo not given), -76.5%; as for `Cc1occc(=O)c1OCc1noc(C(=O)NC2CCCC2)n1`, 6.67%.
As for `Cc1cnn(CC2CCCN2CCc2nc3ccccc3c(=O)[nH]2)c1` (stereo not given), the figure is 61.3%; as for `CCCc1noc(C(C)S(=O)(=O)Cc2nc(C3CC3)no2)n1` (stereo not given), 22.2%; as for `COc1ccc(Cc2nc3c([nH]2)CC(C)(C)CNC3=O)cc1OC`, 13.9%.
Take `Cc1cc(-c2cc(S(=O)(=O)N3C[C@H](C4CC4)[C@@H](N)C3)c(C)s2)on1`: the INHIBITION is reported as 45.3%.
As for `Cc1cc(C)n(NC(=O)c2ccccc2C)c(=O)c1`, the figure is -46.4%.
Consider `CCCc1nc(N2CCCCC2)c2c(n1)c(C)nn2CC`, for which the INHIBITION is given as 11.7%.
Regarding `CCn1cc(CN2CCCN(C(=O)c3ccoc3)CC2)cn1`, the INHIBITION was 41.2%.
Regarding `O=C(CCN1CCNCC1)N1CCC2(CC1)c1ccccc1CC2O` (stereo not given), the INHIBITION was found to be 31.6%.
As for `CC(C)c1cc(N2CCC[C@H](N)C2)n2nccc2n1`, the figure is 13%.
Turning to `O=C(NCCc1csc(-c2ncccn2)n1)c1cnn2c1CCCC2`, the INHIBITION came to -52.5%.
As for `CCc1ccc(C(=O)NCc2cccc(S(=O)(=O)NC)c2)o1`, the figure is -14%.
With `CN1CCN(Cc2n[nH]c(=O)n2CC2CCCCC2)CC1`, the INHIBITION is on record as 70.3%.
For `CC(C)c1nc(C2CCCN2CCOCC2CC2)no1` (stereo not given), the INHIBITION is listed as 12.3%.
With `COc1ccc(C(=O)NCCN2CCC(c3cccs3)CC2)cc1OC`, the INHIBITION is 17.1%.
Take `CCN(CC1CCOC1)C(=O)c1ccccc1S(C)(=O)=O` (stereo not given): the INHIBITION is given as 45.7%.
Consider `O=S(=O)(Nc1cnc(N2CCOCC2)nc1)c1ccc(C(F)(F)F)cc1`, for which the INHIBITION is reported as -18%.
With `CCN(CC1CCOC1)C(=O)Cn1nnn(-c2cccs2)c1=O` (stereo not given), the INHIBITION is 12.8%.
As for `CC(SCC(=O)N(C)CC(=O)NC1CC1)c1ccccc1F` (stereo not given), the figure is 85.7%.
As for `Cc1noc(C)c1CN(C)CC(c1cccs1)N1CCOCC1` (stereo not given), the figure is -54.6%; as for `Cc1cc(F)ccc1N1CCCC(Nc2nccn3cnnc23)C1=O` (stereo not given), 25.4%.
On to `O=C(C1CCOC1)N1C[C@H]2CN(Cc3nccs3)C[C@H]2C1` (stereo not given in full), for which the INHIBITION was found to be 17.1%.
`C=C1C(C)(C)[C@@H]2CC[C@]1(C(=O)N1CCC(n3cc(CCO)nn3)CC1)C2`: the INHIBITION is -10.9%.
The result for `c1nc2c(c(NCCCn3cncn3)n1)CCN(CC1CCOC1)CC2` (stereo not given) reads 31.6%.
Turning to `CC(=O)c1ccc(NC(=O)NCc2cccc(N(C)C)n2)cc1C`, the INHIBITION is 62.1%.
On to `Cn1cc(N2C[C@@H]3CN(Cc4ccoc4)C[C@@H]3C2=O)cn1`, for which the INHIBITION is given as -75%.
For `Cc1cccc(CNC2CCCc3c2cnn3C)c1` (stereo not given), the INHIBITION was determined as 25.1%.
`CN(CC(=O)N1CC(C)(C)[C@@](C)(O)C1)Cc1ccncc1`: the INHIBITION is 59.1%.
With `CN(Cc1c(F)cccc1Cl)C(=O)Cn1cnc(C#N)n1`, the INHIBITION was 28.7%.
`Cc1cccc(CN2Cc3[nH]nc(COCCO)c3C2)n1`: the INHIBITION amounted to 29%.
Regarding `CC(=O)N(Cc1noc(C2CC2)n1)C1CCN(CC(=O)NC2CC2)C1` (stereo not given), the INHIBITION is listed as -11.9%.
As for `Cc1ccc(C2CCCN2CC(=O)N(CCC#N)c2ccccc2)cc1` (stereo not given), the figure is 62.8%.
On to `CCS(=O)(=O)N[C@@H]1CN(Cc2cc(C)on2)C[C@@H]2CCCO[C@@H]21`, for which the INHIBITION worked out at 21%.
With `Cc1nn(C)c(C)c1CN1CCN(CC2(O)CCCN(C)C2)CC1` (stereo not given), the INHIBITION is on record as 20.9%.
The result for `COc1ccc2c(c1)C(C(=O)N(C)CCn1ccnc1C)CC(=O)N2` (stereo not given) reads 13.7%.
`CCCn1c(NCCc2ccccc2)nc2c(C)nn(C)c2c1=O`: the INHIBITION is 64.8%.
As to `Cc1ccc(-c2nc(CN3CC(n4nc(C)cc4C)C3)no2)cc1`, the INHIBITION was found to be 1.86%.
In the case of `CCOCCN1CCN(Cc2nc(CC(C)C)no2)CC1`, the INHIBITION stood at 53.575%.
